Measurements published in paper PMC10668032, “Altered binding affinity of SIX1-Q177R correlates with enhanced WNT5A and WNT pathway effector expression in Wilms tumor”.
Over roughly 33,000 sequences, “e-score” has its median near -0.053; the highest 2% begin near 0.38. Shown is part of a subset that was picked to be rich in the highest values.

The sequences below were run against T1, SIX1 homeodomain (reference allele) (human, UniProt Q15475 108-198) (assay: universal protein binding microarray; Universal all-10-mer PBM (8x60K, AMADID 030236), 300 nM GST-tagged protein, Alexa Fluor 488 anti-GST; buffer, salt, pH and temperature not stated (as in Berger); high values mean tight binding). Details: protein: ivt; tags: N-terminal GST; dsDNA, one strand shown.
T1 sequence: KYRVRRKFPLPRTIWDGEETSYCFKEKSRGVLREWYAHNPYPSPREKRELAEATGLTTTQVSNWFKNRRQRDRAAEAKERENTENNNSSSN
How it was run: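 Binding of GST-tagged homeodomains is given as 8-mer E-scores from the Universal PBM Analysis Suite. The proteins were produced by in vitro transcription/translation, quantified by anti-GST western blot against a recombinant GST standard curve, and applied in duplicate at 300 nM final concentration to universal 'all 10-mer' protein binding microarrays (8×60K format).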

Sequence	binding signal
GGTATTAA	0.366 ± 0.0749 E-score
AGATCAGC	0.273 ± 0.00331 E-score
ATGGTCTC	0.153 ± 0.0473 E-score
ACACGACT	0.162 ± 0.0387 E-score
CCTACTCA	0.161 ± 0.0165 E-score
GATATCGA	0.42 ± 0.0378 E-score
ATCACATC	0.284 ± 0.0264 E-score
AATATATC	0.343 ± 0.0593 E-score
CCGGACAC	0.192 ± 0.0231 E-score
ACCGTCTC	0.251 ± 0.0203 E-score
AGAAGTAT	0.297 ± 0.117 E-score
CTCGGATA	0.375 ± 0.00642 E-score
GTATATGA	0.225 ± 0.0139 E-score
GGGATCTA	0.272 ± 0.0387 E-score
GAGTGATA	0.447 ± 0.0268 E-score
CTATAATA	0.259 ± 0.0899 E-score
ACTATCGA	0.263 ± 0.00274 E-score
ACGAATAT	0.179 ± 0.047 E-score
CTGATCAG	0.313 ± 0.0448 E-score
AATACCCG	0.293 ± 0.0206 E-score
ATCATGCA	0.225 ± 0.0116 E-score
GATCAGCA	0.235 ± 0.00865 E-score
CAGTATGA	0.151 ± 0.0873 E-score

Sequence	binding signal
GATCTTAC	0.275 ± 0.0138 E-score
CTGGGGTC	0.164 ± 0.0399 E-score
AATGAGCC	0.158 ± 0.0559 E-score
CATATCAA	0.452 ± 0.0378 E-score
CCTGATCA	0.306 ± 0.0156 E-score
CAAGATCA	0.242 ± 0.0215 E-score
ACTTGTAT	0.246 ± 0.0178 E-score
ATACGCCC	0.275 ± 0.0117 E-score
ATACCTAC	0.385 ± 0.0317 E-score
ATCACCAC	0.262 ± 0.0152 E-score
AATACCAT	0.296 ± 0.0291 E-score
GTCGTATA	0.186 ± 0.0245 E-score
GGATAGCA	0.241 ± 0.00553 E-score
GGATGATA	0.443 ± 0.0105 E-score
CAGATAGC	0.171 ± 0.0462 E-score
AAACCGAT	0.184 ± 0.013 E-score
GTATCCCA	0.388 ± 0.0324 E-score
TACTCGAA	0.152 ± 0.00667 E-score
ATGATCGC	0.265 ± 0.0383 E-score
ATATCAGA	0.408 ± 0.0495 E-score
CTCCGGTA	0.244 ± 0.0299 E-score
ATCCAGCA	0.198 ± 0.0454 E-score
GATATCCA	0.452 ± 0.0127 E-score

Sequence	binding signal
CGATAACC	0.2329 ± 0.00167 E-score
ATCACCCA	0.308 ± 0.00677 E-score
GGGGATTA	0.302 ± 0.0187 E-score
CAGTATAG	0.178 ± 0.0386 E-score
CCGCATTA	0.157 ± 0.0248 E-score
CAGGTATC	0.4642 ± 0.00145 E-score
TATCATAA	0.381 ± 0.0345 E-score
CGGGCTCA	0.2 ± 0.0586 E-score
GGAGTATA	0.319 ± 0.0316 E-score
AATGATAT	0.44 ± 0.0479 E-score
ATCAATAA	0.182 ± 0.0114 E-score
CGGAGATA	0.314 ± 0.0255 E-score
TCACATGA	0.166 ± 0.0132 E-score
ATTATCGG	0.24 ± 0.012 E-score
TATCAGCA	0.327 ± 0.0344 E-score
AGAGATCG	0.25548 ± 0.000134 E-score
CATATGGG	0.179 ± 0.0474 E-score
AAATACCG	0.178 ± 0.0267 E-score
GAAGTATC	0.407 ± 0.0492 E-score
ACTGATCC	0.398 ± 0.007 E-score
ATGGGGTA	0.163 ± 0.0446 E-score
CCCCGATC	0.346 ± 0.0685 E-score
GTATCCTA	0.409 ± 0.00666 E-score

Sequence	binding signal
CTATGGTA	0.305 ± 0.0461 E-score
CACGATAC	0.438 ± 0.0144 E-score
ATCGTTTG	0.196 ± 0.0542 E-score
AGGATAAT	0.295 ± 0.036 E-score
ATCAGTGG	0.261 ± 0.0178 E-score
ATACCAAT	0.3482 ± 0.0028 E-score
AATCCGGA	0.276 ± 0.0325 E-score
GTGGTATA	0.3 ± 0.0344 E-score
TATCCCGA	0.315 ± 0.0248 E-score
ATACCAAC	0.367 ± 0.0126 E-score
AATACTGT	0.183 ± 0.00786 E-score
GACACCCA	0.396 ± 0.0322 E-score
CGGATTGC	0.23 ± 0.0242 E-score
CGTATCAG	0.465 ± 0.00812 E-score
CATATTAC	0.219 ± 0.0138 E-score
GGTATTTA	0.191 ± 0.035 E-score
ATTATCCA	0.176 ± 0.0268 E-score
ATCACTTC	0.3 ± 0.0422 E-score
ACTACTCG	0.163 ± 0.00508 E-score
ATTATGTG	0.171 ± 0.0412 E-score
